Records with an inconclusive call do not appear. A call without a number means that no potency is given here. The source made the active and inactive calls. Unless noted, the call rests on the fitted dose curve; in most records, active means well fitted curve in the direction sought with a large enough effect; inconclusive means small, poorly fitted or top-dose-only effect, or another doubt; inactive means no such curve, though single readings can be large; an effect the other way counts as inactive or inconclusive.

Tested on in the first assay: not listed separately
The experiment in a line: Primary qHTS for inhibitors of nuclear receptor binding SET domain protein 2 (NSD2) in an RCH-ACV wild type WT cells (2C) (AID 1645877). Further: nearly all actives have a fitted effect of over 70% in size. Further: potency means the concentration at half of the fitted maximal effect. Conditions: RCH-ACV (leukaemia line) NSD2 WT (2C) viability, CellTiter-Glo, 72 h; series mostly up to 44.9 µM.
With `C=C(C)C(=O)O[C@H]1[C@@H]2[C@H](C)C(=O)O[C@@H]2C[C@@H](C)[C@@H]2C=CC(=O)[C@]21C`, the Potency was 1.79 µM (active).

For `CCN1C[C@]2(COC)CC[C@H](O)[C@@]34C5C[C@@H]6[C@@H](OC)C[C@@](OC(C)=O)(C5[C@@H]6OC(C)=O)[C@H]([C@H](OC)C23)[C@@H]14` (stereo partly specified), the Potency entry is “inactive”.

For `CN1C(=O)N(c2ccc(C#N)c(C(F)(F)F)c2)C(=O)[C@@]1(CO)c1ccccc1`, the Potency entry was “inactive”. Same read-out and setting: the figure for `COC1CC(O[C@H]2CC[C@@]3(C)C(CCC4C3CC[C@]3(C)C(C5=CC(=O)OC5)CCC43O)C2)OC(C)C1OC1OC(COC2OC(CO)C(O)C(O)C2O)C(O)C(O)C1O` (stereo partly specified) is 1.73 µM (active).

For `C=C(C)[C@@]12O[C@@H]1[C@@]1(C)C(=CC2=O)CC[C@@H](OC(C)=O)[C@@H]1C`, the Potency is 3.25 µM (active). On the same count and under the same terms, the figure for `CN1Cc2c(ccc3c2OCO3)[C@@H]2[C@H]1c1cc3c(cc1C[C@@H]2O)OCO3` is 2.26 µM (active). Still for that read-out and setting: the entry for `CC[C@H](O)[C@@H](C)[C@H]1O[C@@H]1C[C@H](C)/C=C/C=C(\C)[C@H]1OC(=O)C[C@H](O)CC[C@@](C)(O)[C@@H](OC(C)=O)/C=C/[C@@H]1C` is “inactive”. On the same count and under the same terms, with `COC(=O)C12C(=O)C(C)(O)C(=O)C1(C)C(C)=CC1C34CCC(OC3=O)C(C)(C)C4CCC12C` (stereo unspecified) the entry was “inactive”. On to `Fc1cc(F)c2c(c1)C1C=CCC1C(c1cccnc1)N2` (stereo unspecified), for which the Potency is 16.3 µM (active).

On to `C[C@]12CC[C@H](O)C[C@@H]1CC[C@@H]1[C@@H]2CC[C@]2(C)[C@@H](C3=CC(=O)OC3)CC[C@]12O`, for which the Potency was 4.5 µM (active).

On to `CC1=CC(=O)[C@@H](O)[C@@]2(C)C1C[C@H]1OC(=O)[C@H](O)[C@@]3(O)[C@@H](C)[C@@H](O)[C@H](O)C2[C@@]13C` (stereo partly specified), for which the Potency was 1.01 µM (active).

The target in a further assay is Catechol O-methyltransferase (Homo sapiens) (UniProt P21964). As to the kind of experiment: Confirmatory Screen for Target Class Profiling of Small Molecule Inhibitors of Methyltransferases (AID 1745852; calls by dose curve). Conditions: MTase-Glo luminescence, SAH detection, recombinant enzyme; measured here: COMT max response; stronger effect = lower value.
Catechol O-methyltransferase (Homo sapiens), sequence (P21964 whole entry, looked up): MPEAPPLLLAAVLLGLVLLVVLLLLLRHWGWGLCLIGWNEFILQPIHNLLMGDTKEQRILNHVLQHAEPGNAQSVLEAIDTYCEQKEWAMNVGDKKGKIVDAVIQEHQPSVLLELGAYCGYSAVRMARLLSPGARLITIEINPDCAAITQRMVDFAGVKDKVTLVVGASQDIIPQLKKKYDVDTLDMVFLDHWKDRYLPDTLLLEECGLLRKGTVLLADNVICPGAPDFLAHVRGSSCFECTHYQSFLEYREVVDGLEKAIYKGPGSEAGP
With `C#C[C@]1(O)CC[C@H]2[C@@H]3CC[C@H]4Cc5nc6nc7ccccc7n6cc5C[C@]4(C)[C@H]3CC[C@@]21C`, the activity was -13.5%. Take `Fc1cc(F)c2c(c1)C1C=CCC1C(c1cccnc1)N2` (stereo unspecified): the activity was -0.484%.

Regarding `CCCN(CCC)[C@@H]1CCc2ccc3[nH]c(C#N)cc3c2C1`, the activity is -0.359%.

In a further assay the target is Guanidinoacetate N-methyltransferase (Homo sapiens) (UniProt Q14353). The assay is described as above. The conditions noted are these: MTase-Glo luminescence, SAH detection, recombinant enzyme; activity change, negative = inhibition: at 57.3 µM (top of the series) unless noted; series mostly up to 57.3 µM.
For `C#C[C@]1(O)CC[C@H]2[C@@H]3CC[C@H]4Cc5nc6nc7ccccc7n6cc5C[C@]4(C)[C@H]3CC[C@@]21C`, the activity change, negative = inhibition is -2.81%. Still for that read-out and setting: the figure for `Fc1cc(F)c2c(c1)C1C=CCC1C(c1cccnc1)N2` (stereo unspecified) is 0.0443%.

In the case of `CCCN(CCC)[C@@H]1CCc2ccc3[nH]c(C#N)cc3c2C1`, the activity change, negative = inhibition amounted to 0%.

The target in a further assay is Nicotinamide N-methyltransferase (Homo sapiens) (UniProt P40261). The assay is described as above. Conditions: MTase-Glo luminescence, SAH detection, recombinant enzyme; measured here: NNMT max response; stronger effect = lower value.
Nicotinamide N-methyltransferase (Homo sapiens), sequence (P40261 whole entry, looked up): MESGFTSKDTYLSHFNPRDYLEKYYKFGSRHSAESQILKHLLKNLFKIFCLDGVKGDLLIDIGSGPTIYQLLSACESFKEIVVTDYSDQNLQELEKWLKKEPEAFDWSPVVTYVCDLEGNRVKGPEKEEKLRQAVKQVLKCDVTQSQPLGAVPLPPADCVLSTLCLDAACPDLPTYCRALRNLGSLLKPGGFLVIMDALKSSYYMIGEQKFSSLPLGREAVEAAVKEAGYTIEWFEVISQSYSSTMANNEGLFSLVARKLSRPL
Turning to `C#C[C@]1(O)CC[C@H]2[C@@H]3CC[C@H]4Cc5nc6nc7ccccc7n6cc5C[C@]4(C)[C@H]3CC[C@@]21C`, the activity is -21%. On the same count and under the same terms, with `Fc1cc(F)c2c(c1)C1C=CCC1C(c1cccnc1)N2` (stereo unspecified) the figure was -6.05%. The same measure, in the same setting: the figure for `CCCN(CCC)[C@@H]1CCc2ccc3[nH]c(C#N)cc3c2C1` is -9.72%.

For the next assay, the target named is Phenylethanolamine N-methyltransferase (Homo sapiens) (UniProt P11086). The description is as above. The conditions noted are these: MTase-Glo luminescence, SAH detection, recombinant enzyme; measured here: PNMT max response; stronger effect = lower value.
Phenylethanolamine N-methyltransferase (Homo sapiens), sequence (P11086 whole entry, looked up): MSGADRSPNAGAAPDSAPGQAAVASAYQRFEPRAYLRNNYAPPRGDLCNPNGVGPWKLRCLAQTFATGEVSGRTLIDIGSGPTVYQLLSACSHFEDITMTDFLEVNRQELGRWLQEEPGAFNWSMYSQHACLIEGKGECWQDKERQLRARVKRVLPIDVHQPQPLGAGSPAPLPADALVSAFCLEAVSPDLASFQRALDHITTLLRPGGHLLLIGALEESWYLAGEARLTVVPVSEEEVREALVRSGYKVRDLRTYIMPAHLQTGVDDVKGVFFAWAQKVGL
In the case of `C#C[C@]1(O)CC[C@H]2[C@@H]3CC[C@H]4Cc5nc6nc7ccccc7n6cc5C[C@]4(C)[C@H]3CC[C@@]21C`, the activity was -31.4%.

On to `Fc1cc(F)c2c(c1)C1C=CCC1C(c1cccnc1)N2` (stereo unspecified), for which the activity was -0.468%.

As for `CCCN(CCC)[C@@H]1CCc2ccc3[nH]c(C#N)cc3c2C1`, the activity was -4.55%.

The target in a further assay is Glutathione peroxidase 1 (Homo sapiens) (UniProt P07203). As to the kind of experiment: Primary qHTS Assay for Inhibitors of Recombinant Selenoprotein Glutathione Peroxidase 1 (GPX1) (AID 1845191). Further: nearly all actives have a fitted effect of over 65% in size. The conditions noted are these: recombinant GPX1, GR-coupled NADPH fluorescence, 15 min; series mostly up to 48.8 µM. The procedure, abridged: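 GPX1 10 nM, GR 100 nM, GSH 1 mM, NADPH 0.5 mM, CHP 0.5 mM (final). 30-min cpd preincubation, RT. Ex340/Em450 read t=0, t=15 min.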
Glutathione peroxidase 1 (Homo sapiens), sequence (P07203 whole entry, looked up): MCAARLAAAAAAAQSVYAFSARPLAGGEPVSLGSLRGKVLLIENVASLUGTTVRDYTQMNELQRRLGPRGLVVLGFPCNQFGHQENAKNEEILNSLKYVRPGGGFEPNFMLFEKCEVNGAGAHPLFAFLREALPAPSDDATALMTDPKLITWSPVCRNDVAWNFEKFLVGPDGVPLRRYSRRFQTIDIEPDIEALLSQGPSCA
As to `CN(C)[C@@H]1C(=O)C(C(N)=O)=C(O)[C@@]2(O)C(=O)C3=C(O)c4c(O)ccc(Cl)c4[C@@](C)(O)C3C[C@@H]12` (stereo partly specified), the Potency entry was “inactive”. With `CC(C)[C@H](NC(=O)c1nn(Cc2ccc(F)cc2)c2ccccc12)C(N)=O`, the Potency entry is “inactive”. As for `COC1CCCC(C)OC(=O)Cc2cc(O)cc(O)c2C(=O)C1` (stereo unspecified), the Potency result was “inactive”. Same read-out and setting: with `CN1CCCCC1Cn1cc(C(=O)c2cc([N+](=O)[O-])ccc2I)c2ccccc21` (stereo unspecified) the entry was “inactive”; with `COc1cc(C(=O)N2CC[C@@H](O)[C@@H](N)C2)cc2nc(-c3cc4ccccc4n3CC3CC3)n(C)c12`, “inactive”. The same measure, in the same setting: with `C=C1C(=O)CC2OC2(C)CC2OC(=O)C(=C)C2C(O)C1OC(=O)/C(C)=C\C` (stereo unspecified) the entry was “inactive”; with `CN1C(=O)[C@@H](Cc2c[nH]c3ccccc23)N=C(c2ccccc2F)c2ccccc21`, “inactive”. Still for that read-out and setting: the entry for `CCC1C2CC3C4N(C)c5ccccc5C45CC(C2C5O)N3C1O` (stereo unspecified) is “inactive”; for `COc1cc(O)c2c(c1)CCC[C@@H](O)[C@H](O)C(=O)/C=C\C[C@H](C)OC2=O` it is “inactive”. Take `C[C@@H]1O[C@@H](OC2CCC3(C=O)C(CCC4C3CCC3(C)C(C5=CC(=O)OC5)C(O)CC43O)C2)[C@H](O)[C@H](O)[C@H]1O[C@@H]1O[C@H](CO)[C@@H](O)[C@H](O)[C@H]1O` (stereo partly specified): the Potency entry was “inactive”.

`C=C(C)C(=O)O[C@H]1[C@@H]2[C@H](C)C(=O)O[C@@H]2C[C@@H](C)[C@@H]2C=CC(=O)[C@]21C`: the Potency entry was “inactive”. Still for that read-out and setting: the entry for `CCN1C[C@]2(COC)CC[C@H](O)[C@@]34C5C[C@@H]6[C@@H](OC)C[C@@](OC(C)=O)(C5[C@@H]6OC(C)=O)[C@H]([C@H](OC)C23)[C@@H]14` (stereo partly specified) is “inactive”. On the same count and under the same terms, with `CN1C(=O)N(c2ccc(C#N)c(C(F)(F)F)c2)C(=O)[C@@]1(CO)c1ccccc1` the entry was “inactive”. Still for that read-out and setting: the entry for `CC(=O)O[C@H]1C[C@]2(O)[C@@H]3CC[C@@H]4C[C@@H](O)CC[C@]4(C)[C@H]3CC[C@]2(C)[C@H]1c1ccc(=O)oc1` is “inactive”. Regarding `CCCCCn1cc(C(=O)Oc2cccc3cccnc23)c2ccccc21`, the Potency result is “inactive”. The same measure, in the same setting: with `COC1CC(O[C@H]2CC[C@@]3(C)C(CCC4C3CC[C@]3(C)C(C5=CC(=O)OC5)CCC43O)C2)OC(C)C1OC1OC(COC2OC(CO)C(O)C(O)C2O)C(O)C(O)C1O` (stereo partly specified) the entry was “inactive”; with `C=C(C)[C@@]12O[C@@H]1[C@@]1(C)C(=CC2=O)CC[C@@H](OC(C)=O)[C@@H]1C`, “inactive”. Still for that read-out and setting: with `CN1Cc2c(ccc3c2OCO3)[C@@H]2[C@H]1c1cc3c(cc1C[C@@H]2O)OCO3` the entry was “inactive”; with `CC1=CC2OC3CC(O)[C@](C)([C@@]2(C)C(O)C1=O)[C@]31CO1` (stereo partly specified), “inactive”; with `CC[C@H](O)[C@@H](C)[C@H]1O[C@@H]1C[C@H](C)/C=C/C=C(\C)[C@H]1OC(=O)C[C@H](O)CC[C@@](C)(O)[C@@H](OC(C)=O)/C=C/[C@@H]1C`, “inactive”. In the case of `CCOc1ccc(Oc2ccc(OCc3cc(F)ccc3F)cc2)c(N)c1`, the Potency result is “inactive”. The same measure, in the same setting: with `Cc1ccc2c(c1)[C@H]1CN(C)CC[C@H]1N2C(=O)CSc1nnnn1-c1ccc(Cl)cc1` the entry was “inactive”; with `CCCN(CCC)[C@@H]1CCc2ccc3[nH]c(C#N)cc3c2C1`, “inactive”.

In the case of `CC1=CC(=O)[C@@H](O)[C@@]2(C)C1C[C@H]1OC(=O)[C@H](O)[C@@]3(O)[C@@H](C)[C@@H](O)[C@H](O)C2[C@@]13C` (stereo partly specified), the Potency entry is “inactive”.

On to `c1ccc([C@@H]2C[C@H]2NC2CCNCC2)cc1`, for which the Potency entry was “inactive”.

With `CC(=O)OC[C@]12[C@H](OC(C)=O)C(=O)[C@@H]3[C@@H](O)[C@@]14O[C@@]3(C)COC(=O)c1cccnc1[C@@H](C)[C@H](C)C(=O)O[C@@H]([C@H](OC(C)=O)[C@@H]2OC(C)=O)[C@]4(C)O`, the Potency result was “inactive”. Still for that read-out and setting: the entry for `Cc1c(N[C@@H](c2nnc(-c3ccc(C#N)cc3)o2)[C@H](C)O)ccc(C#N)c1Cl` is “inactive”; for `COc1ccc2c(c1)c(CCN(C)C)cn2S(=O)(=O)c1ccccc1` it is “inactive”.

The values above are taken from PubChem BioAssay (NCATS).
